From PubChem BioAssay
Pf growth 48h = P. falciparum growth inhibition at 48 hours (one generation). Potency, µM (top dose mostly 28.7 µM), inactives show top-dose activity change, negative = inhibition, actives largely listed as inhibitors. 5.9% of 310,000 active. P. falciparum luciferase growth in erythrocytes, 48 h. AID 504832; note: potency is the fitted concentration of half-maximal effect; % is set by controls: 0 for no effect and ±100 for the full control effect
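Luciferase-expressing parasites in RBCs, 2% Hct / 0.1% parasitemia final; RPMI 1640 + 0.5% Albumax; 37 C, 5% CO2, one generation; luminescence read-out, lower signal = inhibition.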
Shiga inhibitor = Shiga toxin inhibition; Vero cells, Shiga toxin protein synthesis inhibition reporter; inhibition, % at 38.7 µM; 9.2% of 290,000 active; AID 2315; in the data active = inhibition mostly above about 28%, no sharp cut-off; inactive = mostly below about 43%; note: 0% is about no effect
NS1 inh = influenza NS1 inhibition; 0.4% of 270,000 active; Potency, µM (doses to about 46.1 µM), without a hit: at the top dose activity, positive = more growth; calls by dose curve; note: potency is the fitted concentration of half-maximal effect; actives are rising curves; nearly all actives have a fitted effect of over 50% in size
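S. cerevisiae expressing influenza A NS1, grown in glucose, washed, then diluted 1:100 into pH 6.0 -URA galactose medium with 23 nl compound. Growth recovery read as OD600; NS1-free strain serves as control.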
Pf growth 96h = P. falciparum growth inhibition at 96 hour, primary screen for plastid delayed-death inhibitors | P. falciparum luciferase reporter growth, 96 h | Potency, µM (titrated, usually from 28.7 µM), without a hit: at the top dose activity change, negative = inhibition, usual class: inhibitors | 6.9% of 320,000 active | AID 504834; note: potency is the fitted concentration of half-maximal effect; % is set by controls: 0 for no effect and ±100 for the full control effect
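Luminescence readout: decreased luciferase signal marks inhibited growth of reporter-expressing P. falciparum in infected red cells (2% hematocrit, 0.05% parasitemia final), exposed to compound two generations (96 h, 37 C, 5% CO2).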
Cycloheximide cs = affects cycloheximide protein synthesis inhibition readout, counter-screen; cell reporter, cycloheximide protein synthesis inhibition counterscreen; max response, %; 12% of 300,000 active; AID 2314; in the data active = max response mostly above about 13%, no sharp cut-off; inactive = mostly below about 14%; note: read at 38.3 µM for the half of the compounds with a filed dose; 0% is about no effect
Giardia FBPA inh = blocks Giardia fructose-bisphosphate aldolase activity; AID 2451; 0.71% of 290,000 active; A8B2U2; Potency, µM (series often up to 59.6 µM), without a hit: at the top dose activity, negative = inhibition, hits mostly inhibitors; purified Giardia FBPA; note: potency is the fitted concentration of half-maximal effect; % is set by controls: 0 for no effect and ±100 for the full control effect; nearly all actives have a fitted effect of over 55% in size
Target sequence (A8B2U2 whole entry, looked up): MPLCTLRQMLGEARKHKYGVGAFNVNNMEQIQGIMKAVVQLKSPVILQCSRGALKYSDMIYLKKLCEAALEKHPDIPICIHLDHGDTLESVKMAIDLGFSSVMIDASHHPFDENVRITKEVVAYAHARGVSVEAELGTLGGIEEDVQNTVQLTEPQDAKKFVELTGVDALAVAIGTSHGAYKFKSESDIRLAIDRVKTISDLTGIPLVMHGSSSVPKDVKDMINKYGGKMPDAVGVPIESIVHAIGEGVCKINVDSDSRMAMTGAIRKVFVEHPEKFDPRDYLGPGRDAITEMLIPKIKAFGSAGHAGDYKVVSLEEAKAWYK
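40 nM FBPA preincubated 10 min at RT with compound (up to 57.5 uM final), then substrate plus GAPDH/TPI/NAD/arsenate coupling and diaphorase/resazurin added. Fluorescence read after 20 min at RT, 525/598 nm.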
Starred values were filed as active, the others as inactive; ? = inconclusive; / = no result given. Most compounds without a hit are left out; they make up all but 21% or so of the library. Unless noted, calls come from the whole dose curve; as a rule, active = well fitted curve in the direction sought with a large enough effect; inconclusive = small, poorly fitted or top-dose-only effect, or another doubt; inactive = no such curve, though single readings can be large; an effect the other way counts as inactive or inconclusive.

SMILES | Pf growth 48h | Shiga inhibitor | NS1 inh | Pf growth 96h | Cycloheximide cs | Giardia FBPA inh
CCCCN1CCC[C@@H]1CNC(=O)c1cc(C#N)c2ccccc2c1OC | / | / | / | / | / | 3%
CN(CC(=O)Nc1ccccc1Cl)C(=O)COC(=O)c1cc(S(=O)(=O)N(C)C)ccc1N1CCCC1 | 9% | / | / | 7% | / | /
COc1cc(/C=C2\C(=N)N3N=CSC3=NC2=O)ccc1OS(=O)(=O)c1ccccc1 | 1% | 18 | ? | ? | 16* | /
CSc1nc2ccc(Nc3nc(N4CCOCC4)nc(N4CCOCC4)n3)cc2s1 | 9.3µM* | -6 | 4% | / | -1 | -6%
CC(C)(C)NC(=O)C(OC(=O)c1cccs1)c1ccc(F)cc1 (stereo not given) | -4% | -8 | / | 260% | 9 | 6%
N#Cc1nc(COc2ccccc2Cl)oc1N1CCCCCC1 | 5% | -2 | 2% | ? | -3 | 2%
CCC(=O)Nc1cccc(NC(=S)NC(=O)c2ccc(C)cc2)c1 | 57% | 102* | 7% | 34% | 46* | -18%
CCCOc1ccc2nc(NC(=O)OC)sc2c1 | -21% | / | / | -16% | / | /
CCC(=O)Nc1ccc2c(c1)nc(CN1CCCCC1)n2C | 42% | -5 | 3% | 36% | -5 | -6%
